# Data as given in ChEMBL document CHEMBL3988442, “University of Dundee, Small-Polar-MMV Screening Library” (2021).
# Target: T1, Proteasome subunit beta (Trypanosoma cruzi) (UniProt O96673)
# T1 sequence (whole entry): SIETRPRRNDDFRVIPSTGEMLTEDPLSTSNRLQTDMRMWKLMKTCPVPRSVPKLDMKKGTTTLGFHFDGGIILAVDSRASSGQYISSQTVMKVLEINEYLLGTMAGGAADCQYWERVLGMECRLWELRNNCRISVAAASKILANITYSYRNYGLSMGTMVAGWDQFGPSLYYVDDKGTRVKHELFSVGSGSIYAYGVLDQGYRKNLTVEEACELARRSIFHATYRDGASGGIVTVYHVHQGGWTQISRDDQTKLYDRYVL
# Assay: Trypanosoma cruzi proteasome chymotrypsin-like activity (TcProtChymo) assay. Note: in the data most compounds retested in dose-response had high values.
# Type: functional
# Set-up: scale not given: direction of the effect not stated beside the values
# Conditions: 9.37 µM
row,SMILES,Percent Effect [%]
1,CC(=O)N1CCCC(Cc2cncc(Br)c2)CC1 (stereo not given),16.4
2,COc1ccc(C(CNC(=O)Nc2cn[nH]c2)N2CCOCC2)cc1 (stereo not given),15
3,Cc1cn2c(n1)CCC(NC(=O)c1ccc(CS(C)(=O)=O)cc1)C2 (stereo not given),4.68
4,Cc1cc(NC(=O)NCc2ccccc2OC(F)F)n(C)n1,21.3
5,CN(C)CCNC(=O)CNC(=O)N1CCc2c([nH]c3ccc(Cl)cc23)C1,0.185
6,CN(Cc1cscn1)C1CCCN(Cc2noc(C3CC3)n2)C1 (stereo not given),12.9
7,Nc1nc2c(c(=O)[nH]1)CCN(C(=O)c1cccc3nccnc13)C2,20.6
8,Cc1cccc(CNC(CN2CCN(C)CC2)c2ccccc2)c1 (stereo not given),7.3
9,CS(=O)(=O)N1CCCCCC1C1CCN(c2ncccc2C#N)CC1 (stereo not given),-0.668
10,Cc1cccc(C(=O)NCCCN2CCN(c3ccccc3)CC2)c1,12.7
11,CCOc1ccc(-c2ccnc(CC)n2)cc1C(=O)O,20
12,CS(=O)(=O)N1CCc2c(cccc2NC(=O)CC(F)(F)F)C1,11.8
13,COc1ccccc1Oc1ncccc1CNC(=O)C(C)N1CCCC1 (stereo not given),11.8
14,CCOc1ccnc(N2CCN(C(=O)c3cccnc3O)CC2)n1,4.5
15,CC(C)c1nn(C)c(Cl)c1CNCc1ccc2c(c1)OCCO2,2.28
16,CC(C)COC(C)C(=O)NCc1cc(F)cc(F)c1 (stereo not given),-0.728
17,Cc1nc(CN2CCOC(CNc3cccnn3)C2)cs1 (stereo not given),20.2
18,CCS(=O)(=O)N1CCC(c2nnc(Cn3cccn3)n2C2CC2)CC1,2.1
19,OC[C@H]1CC[C@]2(CC1)CN(Cc1ccccn1)Cc1ccccc1O2,1.25
20,O=C(Cc1cccc(F)c1)N1CCCCC1c1ccn2ccnc2n1 (stereo not given),5.3

row,SMILES,Percent Effect [%]
1,NC(=O)Nc1cccc(Oc2ccccn2)c1,8.53
2,CC(c1cccnc1)N(C)Cc1csc(-c2ccccn2)n1 (stereo not given),5.86
3,c1cnnc(NCC2CN(Cc3cccc4c3OCCO4)CCO2)c1 (stereo not given),1.18
4,COc1cccc(COCC(=O)N2CCCC(n3ccnc3)C2)c1 (stereo not given),3.06
5,CC(C)C(=O)N1CCN(C(=O)c2cc(C(C)C)on2)[C@H]2CS(=O)(=O)C[C@H]21,17.5
6,CC(NC(=O)NCCN1CCCCCC1=O)c1nncn1C (stereo not given),-2.69
7,CN1N=C(C(=O)NCc2ccc3c(c2)CCCN3C)CCC1=O,21.4
8,O=C(O)c1coc(COc2cccc(F)c2)n1,18.4
9,Cn1cccc1C(=O)N1CCC2(CC1)CN(c1ccccn1)CCO2,5.49
10,Cc1nc2c(c(C)c1CC(=O)Nc1ccc(Cl)cc1)c(=O)[nH]n2C,6.97
11,COCCC(=O)N1C[C@@H]2COC[C@]2(COCc2cccnc2)C1,12
12,O=C(NC1CC1)[C@@H]1CCO[C@@H]2CCN(Cc3ccsc3)C[C@H]21,17.5
13,Cn1cccc1C(=O)N[C@@H]1CN(CC2CC2)[C@@H]2COC[C@@H]21,-2.73
14,O=C(c1cc(F)ccc1F)C1CCN(C(=O)c2cccnc2O)CC1,3.8
15,CC(C)=CCN1CCOC(Cn2nc(C)cc2C)C1 (stereo not given),16.7
16,CCOc1cccc(CNc2ccccc2C(=O)OC)c1O,19
17,Cc1ccc(C(=O)N2CCC3(CC2)NC(=O)CC3c2ccccc2)cn1 (stereo not given),7.35
18,Cc1nnc2n1CCN(C(=O)c1cc(C)n(-c3ccccn3)c1C)C2,17
19,Cc1cccc(-n2cc(C(=O)N3CCCC(n4ccnc4)C3)nn2)c1 (stereo not given),14.6
20,O=C1CCCN1Cc1ncn2c1CN(C(=O)c1cccc(F)c1)CCC2,13.3

# Species: Homo sapiens
# Assay: To identify inhibition of the IFN signalling (Jak-Stat) pathway via expression of an eGFP reporter gene under the control of an IFN-stimulated response element (ISRE) containing MxA promoter.
# Type: functional
# Set-up: scale not given: direction of the effect not stated beside the values
# Conditions: 30 µM
row,SMILES,Percent Effect [%]
1,CC(=O)N1CCCC(Cc2cncc(Br)c2)CC1 (stereo not given),24.7
2,COc1ccc(C(CNC(=O)Nc2cn[nH]c2)N2CCOCC2)cc1 (stereo not given),-2.67
3,Cc1cn2c(n1)CCC(NC(=O)c1ccc(CS(C)(=O)=O)cc1)C2 (stereo not given),-9.1
4,Cc1cc(NC(=O)NCc2ccccc2OC(F)F)n(C)n1,4.53
5,CN(C)CCNC(=O)CNC(=O)N1CCc2c([nH]c3ccc(Cl)cc23)C1,-14.7
6,CN(Cc1cscn1)C1CCCN(Cc2noc(C3CC3)n2)C1 (stereo not given),0.628
7,Nc1nc2c(c(=O)[nH]1)CCN(C(=O)c1cccc3nccnc13)C2,-5.63
8,Cc1cccc(CNC(CN2CCN(C)CC2)c2ccccc2)c1 (stereo not given),25.7
9,CS(=O)(=O)N1CCCCCC1C1CCN(c2ncccc2C#N)CC1 (stereo not given),-7.75
10,Cc1cccc(C(=O)NCCCN2CCN(c3ccccc3)CC2)c1,13.6
11,CCOc1ccc(-c2ccnc(CC)n2)cc1C(=O)O,-11.8
12,CS(=O)(=O)N1CCc2c(cccc2NC(=O)CC(F)(F)F)C1,-9.3
13,COc1ccccc1Oc1ncccc1CNC(=O)C(C)N1CCCC1 (stereo not given),-6.43
14,CCOc1ccnc(N2CCN(C(=O)c3cccnc3O)CC2)n1,2.56
15,CC(C)c1nn(C)c(Cl)c1CNCc1ccc2c(c1)OCCO2,-34.1
16,CC(C)COC(C)C(=O)NCc1cc(F)cc(F)c1 (stereo not given),21.9
17,Cc1nc(CN2CCOC(CNc3cccnn3)C2)cs1 (stereo not given),3.75
18,CCS(=O)(=O)N1CCC(c2nnc(Cn3cccn3)n2C2CC2)CC1,-11.4
19,OC[C@H]1CC[C@]2(CC1)CN(Cc1ccccn1)Cc1ccccc1O2,5.31
20,O=C(Cc1cccc(F)c1)N1CCCCC1c1ccn2ccnc2n1 (stereo not given),10.2

row,SMILES,Percent Effect [%]
1,NC(=O)Nc1cccc(Oc2ccccn2)c1,0.913
2,CC(c1cccnc1)N(C)Cc1csc(-c2ccccn2)n1 (stereo not given),8.26
3,c1cnnc(NCC2CN(Cc3cccc4c3OCCO4)CCO2)c1 (stereo not given),18.6
4,COc1cccc(COCC(=O)N2CCCC(n3ccnc3)C2)c1 (stereo not given),10.7
5,CC(C)C(=O)N1CCN(C(=O)c2cc(C(C)C)on2)[C@H]2CS(=O)(=O)C[C@H]21,13.2
6,CC(NC(=O)NCCN1CCCCCC1=O)c1nncn1C (stereo not given),11.3
7,CN1N=C(C(=O)NCc2ccc3c(c2)CCCN3C)CCC1=O,0.664
8,O=C(O)c1coc(COc2cccc(F)c2)n1,-3.93
9,Cn1cccc1C(=O)N1CCC2(CC1)CN(c1ccccn1)CCO2,6.16
10,Cc1nc2c(c(C)c1CC(=O)Nc1ccc(Cl)cc1)c(=O)[nH]n2C,11.7
11,COCCC(=O)N1C[C@@H]2COC[C@]2(COCc2cccnc2)C1,17.3
12,O=C(NC1CC1)[C@@H]1CCO[C@@H]2CCN(Cc3ccsc3)C[C@H]21,3.93
13,Cn1cccc1C(=O)N[C@@H]1CN(CC2CC2)[C@@H]2COC[C@@H]21,-2.91
14,O=C(c1cc(F)ccc1F)C1CCN(C(=O)c2cccnc2O)CC1,-28.1
15,CC(C)=CCN1CCOC(Cn2nc(C)cc2C)C1 (stereo not given),8.7
16,CCOc1cccc(CNc2ccccc2C(=O)OC)c1O,21.5
17,Cc1ccc(C(=O)N2CCC3(CC2)NC(=O)CC3c2ccccc2)cn1 (stereo not given),-9.77
18,Cc1nnc2n1CCN(C(=O)c1cc(C)n(-c3ccccn3)c1C)C2,4.26
19,Cc1cccc(-n2cc(C(=O)N3CCCC(n4ccnc4)C3)nn2)c1 (stereo not given),21.7
20,O=C1CCCN1Cc1ncn2c1CN(C(=O)c1cccc(F)c1)CCC2,17.8
